Compound activity: PubChem BioAssay, National Center for Advancing Translational Sciences (NCATS)
DT40 TDP1 no CPT: qHTS for Inhibitors of human tyrosyl-DNA phosphodiesterase 1 (TDP1): qHTS in cells in absence of CPT; DT40 Tdp1-/- hTDP1 cells, no CPT, ATP luminescence, 48 h; AID 686978, 2013; actives 15% (n = 420,000); Potency, µM (series often up to 46.2 µM), for the others: at the highest dose activity change, negative = growth inhibition, hits mostly inhibitors; further: potency means the concentration at half of the fitted maximal effect; nearly all actives have a fitted effect of over 55% in size
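No-CPT arm: Tdp1-/-;hTDP1 DT40 cells (400/well) plus compounds, incubated ≥48 hr at 37 °C. Readout CellTiter-Glo luminescence.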
uPA surface inh: inhibitors of cell surface uPA generation; actives 0.31% (n = 330,000); cell surface uPA generation assay, qHTS; Potency, µM (doses to about 38.3 µM), for inactives: at the top dose activity change, negative = inhibition, hits mostly inhibitors; AID 540303; active means well fitted inhibition curve with a large enough effect; inconclusive means small, poorly fitted or top-dose-only effect; inactive means no such curve, though single readings can be large or run the other way; tested in mouse RAW 264.7 cells; further: potency means the concentration at half of the fitted maximal effect; nearly all actives have a fitted effect of over 55% in size
HT1080 IDH1KD tx: HT-1080 IDH1 knockdown cell toxicity (counter line); HT-1080 IDH1 knockdown viability, ATP luminescence, 48 h; Potency, µM (titrated, usually from 46.1 µM), for the others: top-dose activity, negative = toxicity, actives largely listed as cytotoxic; actives 2% (n = 360,000);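 further: potency means the concentration at half of the fitted maximal effect; 0% = DMSO wells and -100% = cell-free medium wells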
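HT-1080-IDH1KD cells (IDH1 knocked down), 750/well in RPMI with 5% FBS, treated with compound 48 h at 37 degrees C. Viability by CellTiter-Glo luminescence, normalised to DMSO and no-cell wells; concentration-response curves classed.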
HT1080-NT tox: kills 2HG-producing HT-1080-NT fibrosarcoma cells; actives 1.6% (n = 360,000); HT-1080-NT fibrosarcoma viability, CellTiter-Glo ATP luminescence, 48 h; AID 686970; Potency, µM (series often up to 46.1 µM), for inactives: at the highest dose activity, negative = less viability, most hits filed as cytotoxic;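 further: NT is the 2HG producing partner of a matched IDH1 knockdown line; potency means the concentration at half of the fitted maximal effect; 0% = DMSO-treated cells and -100% = media-only wells without cells; nearly all actives have a fitted effect of over 55% in size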
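HT-1080-NT; 750 cells/well; 5% FBS RPMI; 48 h compound, 37 degrees C; CellTiter-Glo luminescence; curve fitting and curve-class assignment.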
IL-1B inflam inh: inflammasome signaling inhibition, IL-1 beta readout; activity change, % at 57.5 µM; THP-1 LPS/ATP IL-1B secretion, AlphaLISA, 16 h; hits give low values; actives 4.7% (n = 360,000); in the data active means activity change below about -50%; inconclusive means mostly about -30% to -49%
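THP-1 cells pretreated 1 hr with compounds (up to 57.5 uM final), then stimulated with LPS (250 ng/mL final) plus ATP (1.25 mM final); secreted IL-1B measured by AlphaLISA after 16 hr, decreased signal indicating inhibition.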
TDP1 cell CPT: DT40-hTDP1 cell growth loss with CPT | Potency, µM (series often up to 46.2 µM), for the others: top-dose activity change, negative = growth inhibition, hits mostly inhibitors | chicken DT40 Tdp1-/-;hTDP1 cells + 20 nM CPT, ATP luminescence, 48 h | actives 12% (n = 420,000); further: potency means the concentration at half of the fitted maximal effect; nearly all actives have a fitted effect of over 55% in size
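Cell growth measured by CellTiter-Glo luminescence after a minimum 48 h, 37 C compound exposure with 20 nM CPT in Tdp1-knockout DT40 cells stably expressing hTDP1, seeded 400/well; qHTS titration format.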
Active calls of the source: *; [ ] = dose if it differs, or a comment. Compounds with a hit are over-represented: about 19% of the library has one in this group of screens. Unless noted, the call rests on the fitted dose curve; in most records, active means well fitted curve in the direction sought with a large enough effect; inconclusive means small, poorly fitted or top-dose-only effect, or another doubt; inactive means no such curve, though single readings can be large; an effect the other way counts as inactive or inconclusive. Unless noted, on the % scale 0 is the no-effect control and ±100 the full control effect.

`CC1CCN(Cc2c(C(=O)N/N=C/c3cc(Cl)ccc3O)nnn2-c2nonc2N)CC1` gave DT40 TDP1 no CPT 5.8µM*, uPA surface inh 2%, HT1080 IDH1KD tx 4.1µM*, HT1080-NT tox inconclusive, IL-1B inflam inh 103 and TDP1 cell CPT 4.6µM*.
For CCOC(=O)/C(=C\C=C\c1ccccc1)NC(=O)c1ccccc1 the results were DT40 TDP1 no CPT inconclusive, uPA surface inh -5%, HT1080 IDH1KD tx -3%, HT1080-NT tox -2%, IL-1B inflam inh -90* and TDP1 cell CPT inconclusive.
For CC(C)N1CC2(CC(c3ccc(Cl)cc3Cl)=NO2)CN1C(=O)c1ccc(C(C)(C)C)cc1 (stereo not drawn) the results were DT40 TDP1 no CPT 12µM*, HT1080 IDH1KD tx 3%, HT1080-NT tox -3%, IL-1B inflam inh -2 and TDP1 cell CPT 15µM*.
`COC(=O)c1cccc(S(=O)(=O)N2CCC(C)CC2)c1` gave DT40 TDP1 no CPT -2%, uPA surface inh 1%, HT1080 IDH1KD tx -1%, HT1080-NT tox 25%, IL-1B inflam inh 2 and TDP1 cell CPT 16%.
Screening O=C1NC[C@H](CCCCN2C[C@H](Cc3ccc(O)cc3)N(CCc3ccccc3)C(=O)C2=O)N(CCC2CCCCC2)C1=O returned DT40 TDP1 no CPT -3%, HT1080 IDH1KD tx 10%, HT1080-NT tox 16%, IL-1B inflam inh -9 and TDP1 cell CPT 6%.
`CCCNC(=O)Nc1nc(CC(=O)OCC)cs1` gave DT40 TDP1 no CPT -4%, uPA surface inh 10%, HT1080 IDH1KD tx 15%, HT1080-NT tox 17%, IL-1B inflam inh 10 and TDP1 cell CPT -1%.
Cc1ccc2nc(Nc3ccc4[nH]c(=O)[nH]c4c3)c(-n3nc(C)cc3C)nc2c1 was read as DT40 TDP1 no CPT inconclusive, uPA surface inh -20%, HT1080 IDH1KD tx 4%[9.24 µM], HT1080-NT tox inconclusive, IL-1B inflam inh -90* and TDP1 cell CPT inconclusive.
`Cc1c(Cl)cccc1NC(=O)c1cnc2sc(N3CCCC3)nn2c1=O` gave DT40 TDP1 no CPT -5% and TDP1 cell CPT -21%.
Cc1cc(C)cc(NC(=O)CNS(=O)(=O)c2ccc3nc(C)sc3c2)c1 was read as DT40 TDP1 no CPT -13% and TDP1 cell CPT -6%.
CC[C@H]1C(Nc2ccccc2)C[C@@H]2CCN3C(=O)CC[C@H]1[C@H]23 (stereo partly drawn) was read as DT40 TDP1 no CPT inconclusive, uPA surface inh 3%, HT1080 IDH1KD tx 6%, HT1080-NT tox -5%, IL-1B inflam inh 21 and TDP1 cell CPT -17%.
Screening COc1ccc(C(CNC(=O)c2oc3cc(Br)ccc3c2C)N2CCCCC2)cc1 (stereo not drawn) returned DT40 TDP1 no CPT 23µM*, uPA surface inh 6%, HT1080 IDH1KD tx 5%, HT1080-NT tox 4%, IL-1B inflam inh 11 and TDP1 cell CPT 16µM*.
For Cc1noc(C)c1COc1ccccc1C(=O)N1CCN(S(=O)(=O)c2cccc(Cl)c2)CC1 the results were DT40 TDP1 no CPT -17%, uPA surface inh -4%, HT1080 IDH1KD tx -1%, HT1080-NT tox -10%, IL-1B inflam inh -3 and TDP1 cell CPT -14%.
For CNC(=S)N(Cc1cccs1)Cc1cc2cc(OC)ccc2[nH]c1=O the results were DT40 TDP1 no CPT inconclusive, uPA surface inh -1%, HT1080 IDH1KD tx -8%, HT1080-NT tox -1%, IL-1B inflam inh 0 and TDP1 cell CPT inconclusive.
`Cc1cc(OC2CCCCC2)nc(NCc2ccccc2)n1` gave DT40 TDP1 no CPT 5%, uPA surface inh 3%, HT1080 IDH1KD tx 16%, HT1080-NT tox 18% and TDP1 cell CPT 4%.
`O=P(c1ccccc1)(c1ccccc1)c1nc(-c2ccc(Cl)cc2)oc1N1CCOCC1` gave DT40 TDP1 no CPT -21%, uPA surface inh -25%, HT1080 IDH1KD tx -24%, HT1080-NT tox -25%, IL-1B inflam inh -65* and TDP1 cell CPT inconclusive.
For O=C(/C=C/c1ccc(S(=O)(=O)N2CCOCC2)cc1)NCc1ccccc1F the results were DT40 TDP1 no CPT -16%, uPA surface inh -2%, HT1080 IDH1KD tx -2%, HT1080-NT tox -4%, IL-1B inflam inh -15 and TDP1 cell CPT inconclusive.
Screening CCN(C(=O)c1cc2cc(Br)cc(OC)c2oc1=O)c1ccccc1 returned DT40 TDP1 no CPT -30% and TDP1 cell CPT -8%.
Clc1ccccc1-c1nn2c(-c3ccncc3)nnc2s1 was read as DT40 TDP1 no CPT 23µM*, uPA surface inh 4%, HT1080 IDH1KD tx -28%, HT1080-NT tox -1%, IL-1B inflam inh -67* and TDP1 cell CPT 16µM*.
For Cc1ccc(N2C(=O)[C@@H]3CSC(c4ccc(C(F)(F)F)cc4)N3C2=O)cc1 (stereo partly drawn) the results were DT40 TDP1 no CPT -20% and TDP1 cell CPT 0%.
`COc1ccc(O)c(/C=N/NC(=O)c2c(C)nnn2-c2nonc2N)c1` gave DT40 TDP1 no CPT 8.2µM*, uPA surface inh 0%, HT1080 IDH1KD tx inconclusive, HT1080-NT tox inconclusive, IL-1B inflam inh 38 and TDP1 cell CPT 18µM*.
For CCCCN(C)C(=O)c1ccc(Nc2nc(C(N)Cc3ccc(C(F)(F)F)cc3)cs2)nc1 (stereo not drawn) the results were DT40 TDP1 no CPT 12µM*, HT1080 IDH1KD tx 16µM*, HT1080-NT tox inconclusive, IL-1B inflam inh -30 and TDP1 cell CPT 8.2µM*.
`c1ccc2c(c1)Nc1cc3ccccc3cc1S2` gave DT40 TDP1 no CPT -10%, uPA surface inh 3%, HT1080 IDH1KD tx 19%, HT1080-NT tox 22%, IL-1B inflam inh 4 and TDP1 cell CPT 3%.
For N=c1n(CCO)c2ccccc2n1CCOc1ccc(F)cc1 the results were DT40 TDP1 no CPT -82% and TDP1 cell CPT 21µM*.
`Cc1ccc(CN(C)CCc2ccccn2)cc1` gave DT40 TDP1 no CPT -5%, HT1080 IDH1KD tx -5%, HT1080-NT tox 1%, IL-1B inflam inh 8 and TDP1 cell CPT -21%.
CCOc1cc(NC(=O)C2CC2)c(OCC)cc1NC(=O)CCn1nnc2ccccc21 was read as DT40 TDP1 no CPT -10%, uPA surface inh 2%, HT1080 IDH1KD tx 2%, HT1080-NT tox 8%, IL-1B inflam inh 0 and TDP1 cell CPT -29%.
`Nc1nc(-c2ccccn2)nc(N)c1Cc1c(F)cccc1Cl` gave DT40 TDP1 no CPT 1.5µM*, uPA surface inh -17%, HT1080 IDH1KD tx inconclusive, HT1080-NT tox -27%, IL-1B inflam inh 18 and TDP1 cell CPT 1.8µM*.
`O=C(Nc1cccc(Cn2cccn2)c1)c1cc2c(s1)CCCC2` gave DT40 TDP1 no CPT 11µM*, HT1080 IDH1KD tx inconclusive, HT1080-NT tox -5%, IL-1B inflam inh -27 and TDP1 cell CPT inconclusive.
